Source: PubChem BioAssay AID493056 (National Center for Advancing Translational Sciences (NCATS), 2011)
Out of some 360,000 compounds screened, about 2,400 (0.67%) were called active. The full list was thinned out, with actives kept by preference. Values without a mark were called inactive. Rule as the data show it: active = enhancement above about 30%; inactive = the rest.

Target: Thyrotropin-releasing hormone receptor (Homo sapiens) (UniProt P34981)
Assay: qHTS for Small Molecule Agonists and Allosteric Enhancers of Human TRH Receptor: Primary Screen for Enhancers; also: 0% is about no effect
Conditions: TRHR cells, fluo-8 calcium fluorescence, EC20 TRH enhancement; at 2 µM; active compounds read high
In short: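 Enhancer read-out: after compound pinning and an initial kinetic agonist-mode read, an EC20 of TRH (10 nM final) was injected and fluo-8 calcium signal (Ex 480/Em 530) followed at 1 s/cycle for 100 cycles in TRHR-expressing cells.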

Thyrotropin-releasing hormone receptor (Homo sapiens), sequence (P34981 whole entry, looked up): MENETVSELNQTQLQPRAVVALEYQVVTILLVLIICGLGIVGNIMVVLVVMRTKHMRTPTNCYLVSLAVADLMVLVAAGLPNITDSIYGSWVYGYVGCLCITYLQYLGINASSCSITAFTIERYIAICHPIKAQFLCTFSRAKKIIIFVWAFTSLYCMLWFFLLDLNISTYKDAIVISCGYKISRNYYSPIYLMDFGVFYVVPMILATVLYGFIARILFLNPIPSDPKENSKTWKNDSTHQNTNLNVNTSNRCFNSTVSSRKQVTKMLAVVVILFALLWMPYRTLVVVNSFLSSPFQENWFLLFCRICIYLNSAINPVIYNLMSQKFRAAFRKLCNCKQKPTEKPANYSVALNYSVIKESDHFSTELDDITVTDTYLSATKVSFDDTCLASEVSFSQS

First: Cc1cn(C)c(CC(=O)NCc2ccccc2)c1C(=O)O
Second: O=C(NCc1ccccc1)C1CCCN(S(=O)(=O)c2cccs2)C1 (stereo not given)
The enhancement of the first is lower: -2.62% for the first, 4.34% for the second.

Compared with `Cc1cccc(-c2nc(SCc3ccc(Br)cc3)n3[nH]c(=O)cc3n2)c1`, `Cc1ccc(-c2nc(SCc3ccc(Br)cc3)n3[nH]c(=O)cc3n2)cc1` is lower in enhancement: 4.69% for the first, -0.363% for the second.

First: O=C(NC1(C(F)(F)F)N=C(c2ccccc2)N(C2CCCCC2)C1=O)c1ccccc1F (stereo not given)
Second: CC(C)(C)OC(=O)N1CCC(c2c(C(=O)NCc3ccccn3)cnn2-c2ccc(F)cc2)CC1
The enhancement of the first is lower: -3.75% for the first, 0.916% for the second.

Going from `CN1CCN(c2oc(-c3ccc(COc4ccc(Cl)cc4)o3)nc2C#N)CC1` to `CC(C)(C)c1ccc(OCC(=O)N2CCC(c3nc4ccccc4s3)CC2)cc1`, the enhancement falls from 0.896% to -1.99%.

Compared with `Cc1ccc(C)c(NC(=O)C2CCCN(S(=O)(=O)c3cn(C)cn3)C2)c1` (stereo not given), `CCOc1ccccc1NC(=O)COc1ccc(S(=O)(=O)N2CCCC2)cc1` is higher in enhancement: 12.8% for the first, 19.7% for the second.

First: CSc1ccc(S(=O)(=O)N2CCC(C(=O)NCc3ccncc3)CC2)cc1
Second: O=C(NCc1ccccn1)C1CCN(S(=O)(=O)c2ccc(Br)cc2)CC1
The enhancement of the first is higher: 0.598% for the first, -2.72% for the second.

Compared with `CCc1nc2c(cnn2-c2ccc(C)cc2)c(=O)n1-c1ccc(C)cc1`, `Cc1ccc(Cn2ncc3c4sc(C)cc4n(C)c3c2=O)c(C)c1` is higher in enhancement: -4.12% for the first, 4.39% for the second.

First: CCCN(CCC)CCNC(=O)c1ccc2c(c1)NC(=O)C(CS(=O)(=O)Cc1cccc(Br)c1)N2 (stereo not given)
Second: O=C(NCCS(=O)(=O)N1CCN(c2ccc(F)cc2)CC1)c1ccccc1Br
The enhancement of the first is higher: 5.05% for the first, 1.15% for the second.

Compared with `O=C(C1CCN(C2CCN(Cc3ccc4cc(F)ccc4n3)CC2)CC1)N1CCCC1`, `O=C(C1CCN(C2CCN(Cc3cccc4c3OCO4)CC2)CC1)N1CCOCC1` is higher in enhancement: -6.35% for the first, 2.59% for the second.

Going from `CC(C)Oc1ccc(NC(=O)c2cc3ccccc3o2)cc1` to `Cc1cc2nc(-c3ccc(NC(=O)c4cc5ccccc5o4)cc3)oc2cc1C`, the enhancement falls from 7.33% to -7.25%.

First: CC(C)(C)n1nc2c(c1NC(=O)c1cc3ccccc3o1)CSC2
Second: COc1cc(OC)c(NC(=O)c2c3c(nn2C)-c2ccccc2SC3)cc1Cl
The enhancement of the first is lower: 1.55% for the first, 2.77% for the second.

First: Cc1ccc(C2CCN(C(=O)c3cnn(-c4ccccc4Cl)c3C3CCN(C(=O)OC(C)(C)C)CC3)C2)cc1 (stereo not given)
Second: CC(C)(C)c1ccc(C(=O)N2CCC(c3nc(-c4ccc(S(=O)(=O)N5CCCC5)cc4)no3)CC2)cc1
The enhancement of the first is higher: 3.84% for the first, -2.71% for the second.

First: CC(=O)Nc1ccc(S(=O)(=O)N2CCN(S(=O)(=O)c3cccs3)CC2)cc1
Second: O=S(=O)(c1cccs1)N1CCN(CCOc2ccccc2)CC1
The enhancement of the first is lower: -0.8% for the first, 5.02% for the second.

Going from `CCOC(=O)C1CCN(c2csc3ccc(C)cc3c2=O)CC1` to `COc1ccc(NC(=O)CC2SC(N3CCCCC3)=NC2=O)cc1OC` (stereo not given), the enhancement rises from -6.67% to 1.49%.

First: CCOC(=O)C1CCC(CN(Cc2ccc(OC)cc2)S(=O)(=O)c2ccc(F)c(C(=O)Nc3cc(C)ccc3C)c2)CC1 (stereo not given)
Second: Cc1ccc(S(=O)(=O)N(CC(=O)Nc2ccc(Cl)cc2Cl)c2ccccc2C)cc1
The enhancement of the first is lower: -3.18% for the first, -0.851% for the second.

First: Cc1ccc(NC(=O)CN2c3ccccc3S(=O)(=O)c3ccccc32)cc1F
Second: Cc1ccc(C)c(NC(=O)CSC2=Nc3ccccc3N=C(c3ccc(F)cc3)C2)c1
The enhancement of the first is higher: 10.5% for the first, -0.667% for the second.

First: COC(=O)c1cc(NC(=O)CN2CCN(C(C)=O)CC2)cc(C(=O)OC)c1
Second: CCC(C)NC(=O)c1ccc(NC(=O)CC2SC(N3CCCCC3)=NC2=O)cc1 (stereo not given)
The enhancement of the first is higher: 6.58% for the first, -8.07% for the second.

Compared with `CCOc1ccc(C2C(C(=O)Nc3ccc(Cl)cc3)=C(C)Nc3nc(C(F)(F)F)nn32)cc1` (stereo not given), `CCCOc1ccc(C(=O)Nc2ccc3oc(-c4cccc(Cl)c4Cl)nc3c2)cc1` is lower in enhancement: 10.8% for the first, -0.105% for the second.

First: C#CC(C)(CC)NC(=O)Cn1nnc(-c2ccc(OCc3c(F)cccc3Cl)cc2)n1 (stereo not given)
Second: COc1cccc(-c2cc(C(=O)Nc3ccc(C)cc3)[nH]n2)c1
The enhancement of the first is higher: 1.56% for the first, -0.168% for the second.

Compared with `COc1cccc(N2CC(NC(=O)/C=C\c3ccccc3)CC2=O)c1` (stereo not given), `CCc1ccc(NC(=O)CSc2nc3c([nH]c4ccccc43)c(=O)n2-c2cccc(OC)c2)cc1` is lower in enhancement: 5.73% for the first, 2.51% for the second.

Going from `Cc1ccccc1CC1(CO)CCCN(Cc2ccc3c(c2)OCCO3)C1` (stereo not given) to `OCC1(CCc2ccccc2)CCN(Cc2ccc3nsnc3c2)CC1`, the enhancement falls from 2.06% to -4.46%.

Compared with `CCc1[nH]nc(C(=O)N2CCCC(CO)(Cc3ccc(F)cc3F)C2)c1C` (stereo not given), `CSCC(=O)N1CCCC(C(=O)c2cc(F)ccc2F)C1` (stereo not given) is lower in enhancement: -3.46% for the first, -3.7% for the second.

Compared with `CSc1nc(=O)c2c(n1C)NC(=O)CC2c1ccccc1OC(C)C` (stereo not given), `Cc1cccc(-c2nc(SCC(=O)Nc3cc(C)on3)c3c(=O)n(C)c(=O)n(C)c3n2)c1` is higher in enhancement: 1.92% for the first, 2.9% for the second.

First: Cc1cc(C)c2oc(C(=O)Nc3c(C(=O)Nc4ccccc4)oc4ccccc34)cc(=O)c2c1
Second: Cc1ccccc1-c1nc2cc(NC(=O)c3cccc(OCCC(C)C)c3)ccc2o1
The enhancement of the first is higher: -1.76% for the first, -6.29% for the second.

First: Cc1ccc(S(=O)(=O)c2nnn3c2nc(N2CCN(c4ccccc4F)CC2)c2cc(Cl)ccc23)cc1C
Second: CC(=O)c1ccc(N2CCN(c3nc4c(S(=O)(=O)c5ccccc5)nnn4c4ccc(Cl)cc34)CC2)cc1
The enhancement of the first is higher: 15.1% for the first, 1.21% for the second.

Going from `COc1ccccc1CNC(=O)c1ccc(-n2c(C)cc3c2CCCC3)cc1` to `COc1ccc(-c2nc(CN3CCC(C(=O)NCc4ccccc4)CC3)c(C)o2)cc1OC`, the enhancement rises from -0.647% to 3.63%.

First: Cc1noc(C)c1-c1ccc2ncnc(NCc3ccc(F)c(F)c3)c2c1
Second: O=C(Cn1c(=O)nc(-c2ccccc2)c2cc(Cl)ccc21)NCc1ccc(Cl)cc1
The enhancement of the first is lower: -4.49% for the first, 10.8% for the second.

Going from `Cc1nc(N=C(N)N)nc2c(C)cccc12` to `Cc1ccc(OC(=O)CSc2nnc(-c3cccs3)o2)cc1`, the enhancement falls from 10.2% to -4.22%.

First: O=C(O)c1ccc(Nc2nc(-c3ccccc3)c3cc(Br)ccc3n2)cc1
Second: Clc1ccc2nc(-c3ccccc3)nc(C(Cl)Cl)c2c1
The enhancement of the first is higher: 7.15% for the first, 2.39% for the second.

First: CCC(C)NC(=O)Cn1c(=O)n(-c2ccc(Cl)cc2)c(=O)c2c3c(sc21)CCCC3 (stereo not given)
Second: COc1ccc(CCNC(=O)C2CCCN(Cc3nc(-c4cccc(Cl)c4)oc3C)C2)cc1OC (stereo not given)
The enhancement of the first is higher: 2.95% for the first, -8.38% for the second.

Going from `CN1CCOc2cc(S(=O)(=O)N3CCN(S(=O)(=O)c4c(F)cccc4F)CC3)cnc21` to `O=[S+]([O-])(c1ccc(OC(F)(F)F)cc1)N1CCN([S+](=O)([O-])c2ccc3c(c2)OCCO3)CC1`, the enhancement falls from -0.823% to -5.08%.

First: CCCCn1c(=N)c(S(=O)(=O)c2ccccc2)cc2c(=O)n3cccc(C)c3nc21
Second: CN(Cc1ccccc1)c1ccc(-c2nc(-c3ccccc3)no2)cc1[N+](=O)[O-]
The enhancement of the first is lower: 1.28% for the first, 5.53% for the second.

Going from `COC1=C/C(=C/c2c(N)n3nc(CC(=O)N4CCOCC4)sc3nc2=O)C=CC1=O` to `Cc1ccc2oc3c(c(=O)c2c1)C(c1ccc([N+](=O)[O-])cc1)N(CCCN1CCOCC1)C3=O` (stereo not given), the enhancement falls from 2.92% to -0.734%.

Compared with `COc1cccc(CC2(CO)CCN(Cc3cnc(-c4cccc(C)c4)nc3)CC2)c1`, `COc1ccc2oc(=O)c(-c3cn4c(n3)sc3cc(OC)ccc34)cc2c1` is lower in enhancement: 1.96% for the first, 1.26% for the second.

First: O=C(CNC(=O)c1ccccc1)OC(C(=O)Nc1cc([N+](=O)[O-])ccc1F)c1ccccc1 (stereo not given)
Second: O=C(c1ccc(OC2CCN(C/C=C/c3ccc(F)cc3)CC2)cc1)N1CCCCC1
The enhancement of the first is lower: -0.946% for the first, 0.691% for the second.

With `O=C(NCc1ccncc1)C1CCCN(S(=O)(=O)c2ccc(Br)cc2)C1` (stereo not given) the enhancement was 30.7% (active).
In the case of `C/C(=C\c1ccco1)CN1CCC(N2CCC(C(=O)N3CCOCC3)CC2)CC1`, the enhancement was 46.7% (active).
In the case of `Cc1c(/C=N\NC(=O)c2cc3ccccc3o2)c2ccccc2n1C`, the enhancement was 44.3% (active).
`CN1CCN(S(=O)(=O)c2ccc(N3CCN(S(=O)(=O)c4cccs4)CC3)nc2)CC1` was tested, and the enhancement was 39.6% (active).
With `CC(=O)N1CCN(CC(=O)Nc2ccc(C)c(F)c2)CC1` the enhancement was 47.8% (active).
For `O=C(COc1ccc(S(=O)(=O)N2CCCCC2)cc1)NCc1ccccn1`, the enhancement was 36.9% (active).
`CCOc1cc(CN2CCCC(CO)(Cc3ccc(F)cc3F)C2)ccc1OC` (stereo not given) was tested, and the enhancement was 45.4% (active).
`CCCCOc1ccc(C(=O)Nc2cccc(-c3nc4ccccc4o3)c2C)cc1` was tested, and the enhancement was 36% (active).
For `O=C(CCl)NNc1nc(-c2ccccc2)c2cc(Cl)ccc2n1`, the enhancement was 32.4% (active).
With `NC(N)=Nc1nc(-c2ccccc2)c2cc(Cl)ccc2n1` the enhancement was 48.4% (active).
In the case of `C=CCC1=C/C(=C\c2c(N)n3nc(CC(=O)N4CCOCC4)sc3nc2=O)C=C(OC)C1=O`, the enhancement was 52.7% (active).
For `Cc1oc(-c2ccccc2F)nc1CN1CCC(C(=O)NCCc2ccc(Cl)cc2)CC1`, the enhancement was 31.8% (active).
For `Cc1c(CN2CCC(CO)(CCOc3ccccc3)CC2)[nH]c2ccc(Cl)cc12`, the enhancement was 35.6% (active).
`O=C(CC1SC(N2CCCC2)=NC1=O)Nc1ccc(C(=O)NCCc2ccc(F)cc2)cc1` (stereo not given) was tested, and the enhancement was 33.4% (active).
In the case of `COc1ccc(/C=C/CN2CCCC(C(=O)c3cc(F)ccc3F)C2)cc1` (stereo not given), the enhancement was 31.8% (active).
